In PubChem BioAssay (NCATS):
Results filed as inconclusive are left out. Calls of active or inactive are those of the source. Calls come from the whole dose curve; as a rule, active = well fitted curve in the direction sought with a large enough effect; inconclusive = small, poorly fitted or top-dose-only effect, or another doubt; inactive = no such curve, though single readings can be large; an effect the other way counts as inactive or inconclusive.

What was measured:
[1] = biological target: Rap guanine nucleotide exchange factor 3 (Homo sapiens) (UniProt O95398); test: Confirmatory qHTS for antagonist of cAMP-regulated guanine nucleotide exchange factor 3 (EPAC1) (AID 1645880); conditions: EPAC1 Rap1B-BODIPY-GDP exchange, fluorescence; activity, negative = inhibition: at 115 µM (top of the series); note: nearly all actives have a fitted effect of over 55% in size; note: potency is the fitted concentration of half-maximal effect;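 for activity, negative = inhibition: plate controls were DMSO only for no effect and full effect of the ATA control for full effect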
Outline: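 Nucleotide exchange uses 100 nM EPAC1, 250 nM RAP1B-BODIPY-GDP and 50 uM GDP, with compounds in a concentration-titration series. After 5 min at room temperature, fluorescence (480 nm ex/540 nm em) is read every 5 min for 30 min. Data are normalized to control ATA and DMSO.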

[2] = biological target: Rap guanine nucleotide exchange factor 3 (Homo sapiens) (UniProt O95398); test: Confirmatory qHTS for agonist of cAMP-regulated guanine nucleotide exchange factor 3 (EPAC1) (AID 1645881); note: nearly all actives have a fitted effect of over 75% in size; note: potency is the fitted concentration of half-maximal effect
[3] = biological target: Rap guanine nucleotide exchange factor 4 (Homo sapiens) (UniProt Q8WZA2); test: Confirmatory qHTS for antagonist of cAMP-regulated guanine nucleotide exchange factor 4 (EPAC2) (AID 1645885); note: nearly all actives have a fitted effect of over 25% in size; note: potency is the fitted concentration of half-maximal effect; for activity change, negative = inhibition: % is set by controls: 0 for no effect and ±100 for the full control effect
[4] = biological target: Rap guanine nucleotide exchange factor 3 (Homo sapiens) (UniProt O95398); test: Counterscreen qHTS for antagonist of cAMP-regulated guanine nucleotide exchange factor 3 (EPAC1) (AID 1645888);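 note: fluorescence loss as bound BODIPY-GDP is released from Rap1B; % of control where 0% means no effect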
Outline: (§1)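 Measured: fluorescence of BODIPY-GDP bound to Rap1B, which falls as exchange proceeds. Conditions include 50 uM competing GDP, 5 and 30 min reads, and a later cAMP challenge for antagonist detection.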

[5] = biological target: Rap guanine nucleotide exchange factor 3 (Homo sapiens) (UniProt O95398); test: Counterscreen qHTS for agonist of cAMP-regulated guanine nucleotide exchange factor 3 (EPAC1) (AID 1645889); note: nearly all actives have a fitted effect of over 40% in size; note: potency is the fitted concentration of half-maximal effect
Outline: as §1

[6] = biological target: Tyrosyl-DNA phosphodiesterase 1 (Homo sapiens) (UniProt Q9NUW8); test: Confirmation Assay for Inhibitors of Tyrosyl-DNA Phosphodiesterase (TDP1) (AID 489007); conditions: recombinant human TDP1 enzymatic activity, dose-response; note: potency is the fitted concentration of half-maximal effect; nearly all actives have a fitted effect of over 40% in size
Outline: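 Confirmation of primary-screen follow-ups in a qHTS format. Substrate cleavage by Tdp1 (1 nM) of a 3'-phosphotyrosine-FITC, 5'-biotin oligo (15 nM) was monitored as decreased AlphaScreen signal after a 5 min room-temperature reaction.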

[7] = biological target: Tumor susceptibility gene 101 protein (Homo sapiens) (UniProt Q99816); test: qHTS Assay for Iinhibitors of HIV-1 Budding by Blocking the Interaction of PTAP/TSG101: Hit Validation (AID 651600); note: % is set by controls: 0 for no effect and ±100 for the full control effect; nearly all actives have a fitted effect of over 70% in size
Outline: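 Displacement of a FITC-labeled PTAP-motif peptide (50 nM) from the Tsg101 binding domain (10 uM) was monitored by fluorescence polarization after a 20 min room-temperature incubation.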

Sequence of Rap guanine nucleotide exchange factor 3 (Homo sapiens) (O95398 whole entry, looked up): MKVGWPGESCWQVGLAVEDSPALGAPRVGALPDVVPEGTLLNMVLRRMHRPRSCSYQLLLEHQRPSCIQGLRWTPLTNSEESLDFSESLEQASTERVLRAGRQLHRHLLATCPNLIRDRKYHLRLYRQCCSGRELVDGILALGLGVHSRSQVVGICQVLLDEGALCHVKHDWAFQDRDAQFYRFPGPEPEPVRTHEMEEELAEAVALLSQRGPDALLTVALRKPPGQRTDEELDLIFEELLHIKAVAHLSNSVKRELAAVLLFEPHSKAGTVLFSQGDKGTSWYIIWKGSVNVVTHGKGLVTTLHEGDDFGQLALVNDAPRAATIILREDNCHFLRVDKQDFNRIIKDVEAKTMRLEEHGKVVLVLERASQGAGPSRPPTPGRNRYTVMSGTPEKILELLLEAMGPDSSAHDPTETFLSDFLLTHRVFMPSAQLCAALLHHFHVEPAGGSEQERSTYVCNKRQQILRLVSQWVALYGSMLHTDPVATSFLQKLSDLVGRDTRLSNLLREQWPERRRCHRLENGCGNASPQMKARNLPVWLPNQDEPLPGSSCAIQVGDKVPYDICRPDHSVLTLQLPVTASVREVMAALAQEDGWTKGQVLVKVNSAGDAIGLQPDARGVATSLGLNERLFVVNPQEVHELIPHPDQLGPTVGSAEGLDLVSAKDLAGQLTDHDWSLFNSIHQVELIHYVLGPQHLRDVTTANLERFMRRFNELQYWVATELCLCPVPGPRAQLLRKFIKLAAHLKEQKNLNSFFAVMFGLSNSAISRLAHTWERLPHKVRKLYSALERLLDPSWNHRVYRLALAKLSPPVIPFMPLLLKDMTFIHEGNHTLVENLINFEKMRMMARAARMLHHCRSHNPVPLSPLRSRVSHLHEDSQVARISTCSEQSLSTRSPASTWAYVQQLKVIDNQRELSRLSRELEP
Sequence of Rap guanine nucleotide exchange factor 4 (Homo sapiens) (Q8WZA2 whole entry, looked up): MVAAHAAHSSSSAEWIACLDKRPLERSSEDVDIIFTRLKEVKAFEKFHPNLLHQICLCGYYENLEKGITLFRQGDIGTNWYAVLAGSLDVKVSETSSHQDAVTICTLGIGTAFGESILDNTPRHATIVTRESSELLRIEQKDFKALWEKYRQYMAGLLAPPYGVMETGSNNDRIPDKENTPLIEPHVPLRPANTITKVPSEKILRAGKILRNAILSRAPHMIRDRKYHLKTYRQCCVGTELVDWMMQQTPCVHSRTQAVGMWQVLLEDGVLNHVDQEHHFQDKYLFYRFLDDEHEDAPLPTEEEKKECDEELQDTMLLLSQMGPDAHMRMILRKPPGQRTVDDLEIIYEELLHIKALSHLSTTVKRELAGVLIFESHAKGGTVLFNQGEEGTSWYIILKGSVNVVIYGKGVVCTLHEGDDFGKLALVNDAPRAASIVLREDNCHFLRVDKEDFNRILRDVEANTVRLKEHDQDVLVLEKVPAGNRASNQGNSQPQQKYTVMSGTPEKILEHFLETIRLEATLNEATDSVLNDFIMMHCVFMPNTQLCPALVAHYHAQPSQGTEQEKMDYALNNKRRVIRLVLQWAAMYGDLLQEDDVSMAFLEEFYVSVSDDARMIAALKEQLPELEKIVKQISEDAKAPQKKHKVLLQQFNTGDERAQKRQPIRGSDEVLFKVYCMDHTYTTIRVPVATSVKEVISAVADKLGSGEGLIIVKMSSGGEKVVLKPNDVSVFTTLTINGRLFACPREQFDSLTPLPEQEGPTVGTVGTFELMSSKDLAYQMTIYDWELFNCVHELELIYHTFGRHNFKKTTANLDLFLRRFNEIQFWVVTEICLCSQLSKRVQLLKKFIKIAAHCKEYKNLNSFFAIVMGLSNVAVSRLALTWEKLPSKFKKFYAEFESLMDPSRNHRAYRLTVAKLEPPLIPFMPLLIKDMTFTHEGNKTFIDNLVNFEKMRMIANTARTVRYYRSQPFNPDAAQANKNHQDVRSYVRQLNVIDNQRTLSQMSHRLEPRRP
Sequence of Tumor susceptibility gene 101 protein (Homo sapiens) (Q99816 whole entry, looked up, the tested form may be a part): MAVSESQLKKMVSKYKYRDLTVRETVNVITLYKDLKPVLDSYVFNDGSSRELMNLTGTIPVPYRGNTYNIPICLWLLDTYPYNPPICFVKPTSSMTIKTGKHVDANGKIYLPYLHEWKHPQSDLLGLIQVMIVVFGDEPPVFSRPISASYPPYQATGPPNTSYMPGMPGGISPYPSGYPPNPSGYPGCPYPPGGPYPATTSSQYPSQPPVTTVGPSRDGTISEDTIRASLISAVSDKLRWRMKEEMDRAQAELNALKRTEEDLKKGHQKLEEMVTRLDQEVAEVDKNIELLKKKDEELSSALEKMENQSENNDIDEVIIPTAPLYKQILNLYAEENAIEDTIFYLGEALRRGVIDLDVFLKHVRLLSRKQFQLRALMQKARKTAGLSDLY
Sequence of Tyrosyl-DNA phosphodiesterase 1 (Homo sapiens) (Q9NUW8 whole entry, looked up): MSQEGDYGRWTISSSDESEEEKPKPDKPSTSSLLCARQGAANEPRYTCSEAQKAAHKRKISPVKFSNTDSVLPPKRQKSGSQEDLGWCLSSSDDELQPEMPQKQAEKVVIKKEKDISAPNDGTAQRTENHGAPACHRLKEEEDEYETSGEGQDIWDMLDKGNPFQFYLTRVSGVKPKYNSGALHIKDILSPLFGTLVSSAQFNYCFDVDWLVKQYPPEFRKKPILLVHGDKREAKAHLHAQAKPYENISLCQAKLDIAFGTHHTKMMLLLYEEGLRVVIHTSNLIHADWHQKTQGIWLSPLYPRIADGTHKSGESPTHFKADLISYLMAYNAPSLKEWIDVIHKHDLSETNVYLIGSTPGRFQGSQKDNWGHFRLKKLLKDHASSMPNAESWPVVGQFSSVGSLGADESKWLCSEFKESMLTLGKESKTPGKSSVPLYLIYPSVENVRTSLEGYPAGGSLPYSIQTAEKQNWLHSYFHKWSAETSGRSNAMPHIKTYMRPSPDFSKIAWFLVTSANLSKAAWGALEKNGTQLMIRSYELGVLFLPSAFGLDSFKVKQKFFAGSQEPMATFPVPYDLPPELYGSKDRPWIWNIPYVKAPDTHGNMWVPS

COC(=O)c1cc2sccc2n1Cc1ccccc1
active: Potency [5] 44.7 µM
inactive: Potency [1] | Potency [2] | Potency [3] | Potency [4]

COc1ccc(C(=O)Nc2ccc(NC(=O)c3cccs3)cc2)cc1OC
inactive: Potency [1] | Potency [2] | Potency [3] | Potency [4] | Potency [5]

CC(C)COc1ccc(C(=O)Nc2cc(-c3ccccc3)no2)cc1
inactive: Potency [1] | Potency [2] | Potency [3] | Potency [4] | Potency [5]

COc1cc(CN2C(=O)C(C)ON=C2c2ccccc2F)cc(OC)c1 (stereo not drawn)
inactive: Potency [1] | Potency [2] | Potency [3] | Potency [4] | Potency [5]

CCN(CC)CCOC(=O)c1ccc(NC(=O)c2nn(-c3ccc(C)cc3)c(=O)c3c2c2ccccc2n3C)cc1
inactive: Potency [2] | outcome [3] inactive [at 12.7 µM] | Potency [4] | Potency [5]
active: Potency [1] 42.6 µM

Nc1nc2ccccc2n1S(=O)(=O)c1ccc([N+](=O)[O-])cc1
inactive: Potency [1] | Potency [2] | Potency [3] | Potency [4] | Potency [5]

CCOC(=O)c1cc2c(=O)n3ccccc3nc2n(C(C)C)c1=NC(=O)c1cc2ccccc2o1
inactive: Potency [2] | Potency [3] | Potency [4] | Potency [5]
active: Potency [1] 75.7 µM

COc1ccc(N2CCN(CC(O)COc3ccc(C(C)C)c(C)c3)CC2)cc1 (stereo not drawn)
inactive: Potency [1] | Potency [2] | Potency [3] | Potency [4] | Potency [5]

CCN(CC(=O)NCc1cccs1)C(=O)c1ccc(S(=O)(=O)Nc2ccccc2)cc1
inactive: Potency [1] | Potency [2] | Potency [3] | Potency [4] | Potency [5]

CCN(CC)CC#CCOC(c1ccccc1)c1ccccc1
inactive: Potency [1] | Potency [2] | Potency [4] | Potency [5]
active: Potency [3] 37.9 µM

COc1ccc(N=Nc2nc3ccc(Br)cc3n2C)cc1
inactive: Potency [1] | Potency [2] | Potency [3] | Potency [4]
active: Potency [5] 50.1 µM

O=C(c1ccccc1Br)N(Cc1ccco1)Cc1ccco1
inactive: Potency [1] | Potency [2] | Potency [3] | Potency [4] | Potency [5]

O=C(C(=Cc1ccccc1)c1ccccc1)c1ccccc1
inactive: Potency [1] | Potency [2] | Potency [3] | Potency [4] | Potency [5]

COc1ccc2c(Cl)c(C(=O)N/N=C3\CCCC(=O)C3)sc2c1
active: Potency [3] 30.1 µM | Potency [5] 39.8 µM
inactive: Potency [1] | Potency [2] | Potency [4]

CCCc1nn2c(=O)cc(COC(=O)c3ccc(NC(=O)COc4ccccc4F)cc3)nc2s1
inactive: Potency [1] | Potency [2] | Potency [3] | Potency [4] | Potency [5]

Oc1[nH]c2ccccc2c1N=Nc1ccccc1F
active: Potency [5] 11.2 µM
inactive: Potency [1] | Potency [2] | Potency [3] | Potency [4]

Cc1cc(C)c(S(=O)(=O)N(C)c2ccccc2)c(C)c1
active: Potency [3] 23.9 µM
inactive: Potency [1] | Potency [2] | Potency [4] | Potency [5]

CCC(=O)N1CCc2cc(CNC(=O)c3ccccc3C)ccc21
inactive: Potency [1] | Potency [2] | Potency [3] | Potency [4] | Potency [5]

COC(=O)c1c(NC(=O)c2ccc(S(=O)(=O)N3CCCCC3C)cc2)sc2c1CCN(C(C)C)C2 (stereo not drawn)
inactive: Potency [1] | Potency [3] | Potency [4]
active: Potency [2] 112 µM | Potency [5] 79.4 µM

CCOc1ccc(NC2c3ccccc3C(=O)N2Cc2ccco2)cc1 (stereo not drawn)
inactive: Potency [1] | Potency [2] | Potency [3] | Potency [4] | Potency [5]

Nc1ccc2c(O)cc(S(=O)(=O)O)cc2c1
active: Potency [1] 4.26 µM
inactive: Potency [2] | Potency [3] | Potency [4] | Potency [5]

Cc1cc(C)c2c(CN3CCCCC3C)cc(=O)oc2c1 (stereo not drawn)
inactive: Potency [1] | Potency [2] | activity change, negative = inhibition [4] -3.91% [at 30.8 µM]

CN(Cc1ccccc1)c1nc(-c2ccc(F)cc2)cc(C(F)(F)F)n1
inactive: Potency [1] | Potency [2] | Potency [4] | Potency [5]
active: Potency [6] 28.2 µM | Potency [3] 0.0849 µM

Cn1ccc2c(N3CCCCCCC3)cc3c(c21)C1CCC3O1 (stereo not drawn)
inactive: Potency [1] | Potency [2] | Potency [4]

O=C(O)CCNC(=O)c1ccc(NC(=O)C(c2ccccc2)c2ccccc2)cc1
inactive: Potency [1] | Potency [2] | Potency [4]

COC(=O)c1cn(C(=O)c2ccc(OC)c(OC)c2)c2ccccc12
inactive: Potency [1] | Potency [2] | activity change, negative = inhibition [4] -11% [at 30.8 µM]

O=C(O)c1ccccc1-c1ccc(/C=C/c2cc(C(F)(F)F)[nH]c(=O)n2)o1
active: Potency [2] 89.1 µM
inactive: Potency [7] | Potency [1] | Potency [3] | activity change, negative = inhibition [4] 309% [at 30.8 µM]
